Source: PubChem BioAssay (EPA / NIEHS)
Records with an inconclusive call do not appear. Calls of active or inactive are those of the source. The calls were made as follows: active = hit-call score of the fitted dose curve at least 0.9, where 1 is the maximum; inconclusive = response in the unintended direction; inactive = score below 0.9.

molecular target: human Matrix Metalloproteinase-7 (MMP7), MMP7 (gene 4316) (UniProt P09237); assay: NVS_ENZ_hMMP7: NovaScreen (NVS) Enzymatic Assay for human Matrix Metalloproteinase-7 (MMP7) (AID 2283183)
Sequence (P09237 whole entry, looked up): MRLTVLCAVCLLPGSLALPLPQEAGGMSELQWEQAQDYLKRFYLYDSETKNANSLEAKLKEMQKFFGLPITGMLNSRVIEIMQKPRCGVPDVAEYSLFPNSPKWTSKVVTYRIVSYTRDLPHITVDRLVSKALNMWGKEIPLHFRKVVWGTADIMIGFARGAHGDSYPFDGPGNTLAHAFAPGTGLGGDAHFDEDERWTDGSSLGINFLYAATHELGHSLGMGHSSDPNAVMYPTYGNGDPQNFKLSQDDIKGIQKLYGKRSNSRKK
Method in brief: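 Cell-free fluorescence enzymatic assay read 1 h after compound addition, activity loss analyzed against DMSO. Primary duplicate testing at 25 uM; compounds meeting threshold rerun in singleton concentration-response up to 50 uM.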

Compound | outcome
Nc1ccc(S(=O)(=O)c2ccc(N)cc2)cc1 | inactive
CNC(=O)[C@H]1O[C@@H](n2cnc3c(NCc4cc(Cl)ccc4OCc4cc(C)no4)ncnc32)[C@H](O)[C@@H]1N | inactive
OC[C@@H](O)[C@@H](O)[C@H](O)[C@H](O)CO | inactive
CC=Cc1ccc(O)c(OC)c1 | inactive
CCCCCCC(=O)OCC | inactive
CCCCCCCCCCCC(=O)OC | inactive
O=[N+]([O-])C(CO)(CO)CO | inactive
CC(C)(C)c1cc(O)c(C(C)(C)C)cc1O | inactive
C[Si]1(C)O[Si](C)(C)O[Si](C)(C)O[Si](C)(C)O1 | inactive

molecular target: human Matrix Metalloproteinase-2 (MMP2), MMP2 (gene 4313) (UniProt P08253); assay: NVS_ENZ_hMMP2: NovaScreen (NVS) Enzymatic Assay for human Matrix Metalloproteinase-2 (MMP2) (AID 2283184)
Sequence (P08253 whole entry, looked up): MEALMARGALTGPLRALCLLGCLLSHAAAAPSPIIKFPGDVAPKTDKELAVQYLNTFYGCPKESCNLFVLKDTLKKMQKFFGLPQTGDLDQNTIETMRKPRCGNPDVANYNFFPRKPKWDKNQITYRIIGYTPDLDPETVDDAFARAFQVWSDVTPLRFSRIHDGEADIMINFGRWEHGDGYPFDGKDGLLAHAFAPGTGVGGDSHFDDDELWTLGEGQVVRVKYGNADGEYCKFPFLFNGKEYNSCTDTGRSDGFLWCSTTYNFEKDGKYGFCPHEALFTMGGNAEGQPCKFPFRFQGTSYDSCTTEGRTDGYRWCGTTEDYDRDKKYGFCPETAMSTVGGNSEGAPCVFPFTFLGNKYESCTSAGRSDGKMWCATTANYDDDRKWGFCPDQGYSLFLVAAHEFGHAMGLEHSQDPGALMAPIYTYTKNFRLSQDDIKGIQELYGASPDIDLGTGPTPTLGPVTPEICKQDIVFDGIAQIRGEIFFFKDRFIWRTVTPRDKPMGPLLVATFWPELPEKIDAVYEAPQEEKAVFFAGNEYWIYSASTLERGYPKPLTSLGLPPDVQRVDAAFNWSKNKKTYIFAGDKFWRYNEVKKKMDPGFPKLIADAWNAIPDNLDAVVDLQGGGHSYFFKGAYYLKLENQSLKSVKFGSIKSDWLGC
Method in brief: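 Cell-free recombinant MMP2 activity with a fluorescent substrate, read 1 h after dosing. Primary screen in duplicate at 25 uM; actives then run in concentration series; loss of signal fitted versus DMSO.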

Compound | outcome | AC50
Cc1ccc2ncccc2c1 | inactive | 
COCCOC[C@H](CC1(C(=O)NC2CCC(C(=O)O)CC2)CCCC1)C(=O)Oc1ccc2c(c1)CCC2 (some centres not stated) |  | 19.8 µM (active)
Cc1nc(C)nc(N2C[C@@H](C)N(c3ccnc([C@@H](C)O)n3)[C@@H](C)C2)n1 |  | 7.26 µM (active)
C[Si]1(C)O[Si](C)(C)O[Si](C)(C)O[Si](C)(C)O1 | inactive | 
CCCc1cc(=O)[nH]c(=S)[nH]1 | inactive | 

molecular target: human Phosphodiesterase 4A1 (PDE4A1), PDE4A (gene 5141) (UniProt P27815); assay: NVS_ENZ_hPDE4A1: NovaScreen (NVS) Enzymatic Assay for human Phosphodiesterase 4A1 (PDE4A1) (AID 2283191)
Sequence (P27815 whole entry, looked up): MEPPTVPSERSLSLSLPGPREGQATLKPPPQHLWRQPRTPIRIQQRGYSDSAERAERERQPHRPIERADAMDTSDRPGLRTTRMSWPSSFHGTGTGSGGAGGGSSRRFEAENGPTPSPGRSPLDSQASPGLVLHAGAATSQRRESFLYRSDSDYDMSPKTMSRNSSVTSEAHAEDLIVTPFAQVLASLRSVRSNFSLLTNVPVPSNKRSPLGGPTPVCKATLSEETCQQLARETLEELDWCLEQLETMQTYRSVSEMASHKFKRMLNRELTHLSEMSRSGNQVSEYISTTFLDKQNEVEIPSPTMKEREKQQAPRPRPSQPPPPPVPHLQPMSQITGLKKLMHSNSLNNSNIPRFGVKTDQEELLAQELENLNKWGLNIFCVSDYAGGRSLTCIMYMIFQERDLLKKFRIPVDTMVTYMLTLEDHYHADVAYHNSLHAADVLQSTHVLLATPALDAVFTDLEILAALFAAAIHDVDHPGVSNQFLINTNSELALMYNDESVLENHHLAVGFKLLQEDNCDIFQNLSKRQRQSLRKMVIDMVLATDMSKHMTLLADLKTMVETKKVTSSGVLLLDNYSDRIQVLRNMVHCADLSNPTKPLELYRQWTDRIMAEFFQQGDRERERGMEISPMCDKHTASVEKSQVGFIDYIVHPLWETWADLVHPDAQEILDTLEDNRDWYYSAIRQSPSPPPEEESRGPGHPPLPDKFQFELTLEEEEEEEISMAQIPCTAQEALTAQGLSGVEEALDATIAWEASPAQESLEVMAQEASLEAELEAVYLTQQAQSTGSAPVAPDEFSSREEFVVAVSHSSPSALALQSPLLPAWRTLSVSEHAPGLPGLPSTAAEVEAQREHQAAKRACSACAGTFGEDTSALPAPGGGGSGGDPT
Method in brief: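 Cell-free recombinant human PDE4A1 with fluorescent substrate; product separated by electrophoretic mobility shift, 1 h. Screened at 25 uM, then up to 50 uM in concentration-response; loss of signal fitted against DMSO.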

Compound | outcome
Cc1c(C(=O)O)c(O)cc2c1C(=O)c1c(O)c([C@@H]3O[C@H](CO)[C@@H](O)[C@H](O)[C@H]3O)c(O)c(O)c1C2=O | inactive
CNCc1cc(F)ccc1Oc1ccc(Cl)c(Cl)c1 | inactive
O=C(N[C@@H](Cc1ccccc1)[C@@H](O)C(=O)N1C[C@@H](O)[C@@H](O)C1)c1cc2cc(Cl)ccc2[nH]1 | inactive

molecular target: human Protein Phosphatase, Mg2+/Mn2+ Dependent 1A (PPM1A), PPM1A (gene 5494) (UniProt P35813); assay: NVS_ENZ_hPPM1A: NovaScreen (NVS) Enzymatic Assay for human Protein Phosphatase, Mg2+/Mn2+ Dependent 1A (PPM1A) (AID 2283198)
Sequence (P35813 whole entry, looked up): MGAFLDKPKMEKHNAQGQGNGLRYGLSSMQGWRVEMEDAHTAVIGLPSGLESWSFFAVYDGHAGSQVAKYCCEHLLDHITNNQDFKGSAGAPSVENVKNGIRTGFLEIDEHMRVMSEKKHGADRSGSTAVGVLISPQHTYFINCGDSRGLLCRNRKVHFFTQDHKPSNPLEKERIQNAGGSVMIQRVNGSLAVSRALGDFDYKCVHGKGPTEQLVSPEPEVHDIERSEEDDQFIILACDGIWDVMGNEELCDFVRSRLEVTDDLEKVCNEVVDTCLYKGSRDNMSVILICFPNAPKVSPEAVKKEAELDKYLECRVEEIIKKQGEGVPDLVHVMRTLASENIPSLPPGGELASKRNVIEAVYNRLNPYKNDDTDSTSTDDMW
Method in brief: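 Cell-free recombinant PPM1A phosphatase assay with fluorescent substrate, read 1 h after dosing by electrophoretic mobility shift. Chemicals screened in duplicate at 25 uM, then in concentration-response up to 50 uM; loss of activity versus DMSO.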

Compound | outcome
Cc1cc(=O)[nH]c(=S)[nH]1 | inactive
CCCCCCC(=O)OCC | inactive
Cc1cc(NC(=O)C(=O)O)cc(C)c1Oc1ccc(O)c2c1CCC2 | inactive
Oc1ccc2c(c1)OC[C@@H](N1CCC(O)(c3ccc(F)cc3)CC1)[C@H]2O | inactive
O=c1[nH]cc(F)c(=O)[nH]1 | inactive
O=C(OCCCCCOC(=O)c1ccccc1)c1ccccc1 | inactive
CC(C)(C)c1cc(O)c(C(C)(C)C)cc1O | inactive

molecular target: Serine/threonine-protein phosphatase PP1-alpha catalytic subunit (Homo sapiens) (UniProt P62136); assay: NVS_ENZ_hPPP1CA: NovaScreen (NVS) Enzymatic Assay for human Protein Phosphatase 1 Aatalytic subunit Alpha (PPP1CA) (AID 2283200)
Sequence (P62136 whole entry, looked up): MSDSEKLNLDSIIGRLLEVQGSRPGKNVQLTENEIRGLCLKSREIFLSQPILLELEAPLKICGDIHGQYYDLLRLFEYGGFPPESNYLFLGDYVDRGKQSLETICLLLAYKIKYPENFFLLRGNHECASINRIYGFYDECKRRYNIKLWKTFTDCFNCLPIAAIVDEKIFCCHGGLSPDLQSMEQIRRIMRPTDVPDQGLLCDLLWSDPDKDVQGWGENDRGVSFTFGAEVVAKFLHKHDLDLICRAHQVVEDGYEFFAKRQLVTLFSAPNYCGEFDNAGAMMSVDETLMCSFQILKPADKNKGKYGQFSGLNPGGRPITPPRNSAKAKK
Method in brief: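 Recombinant enzyme activity read by fluorescence with electrophoretic mobility shift separating substrate from product, 1.33 h after dosing; loss of signal vs DMSO baseline. Primary screen in duplicate at 25 uM; actives retested in concentration-response up to 50 uM.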

Compound | outcome
CCCCN(CCCC)CCCC | inactive
O=C(OCCCCCOC(=O)c1ccccc1)c1ccccc1 | inactive
CC1(C)NC(=O)NC1=O | inactive
